Inconclusive results are not listed. A call without a number means that no potency is given here. Activity calls are given as the source filed them. The call rests on the fitted dose curve; in most records, active means well fitted curve in the direction sought with a large enough effect; inconclusive means small, poorly fitted or top-dose-only effect, or another doubt; inactive means no such curve, though single readings can be large; an effect the other way counts as inactive or inconclusive. Numbered stars: 1 amine (or outer) side, 2 acyl side, 3 side chain; on linkers, the order of the positions; unused ones are H or OH. Square brackets hold non-standard residues; d marks the D form. Peptide text beside a SMILES is read from it. * marks the point of attachment. X1 = CCCCCCCCCC(=O)[C@H](C(=O)[*:2])[C@@H]1CNC(=O)[C@@H](N[*:1])CS1; Octanoyl = CCCCCCCC(=O)*
Key:
[1] = system: Zika virus NS2B-NS3 protease (linked construct); experiment: Primary screen NINDS Rhodamine qHTS for Zika virus inhibitors (AID 1347160); further: nearly all actives have a fitted effect of over 55% in size; further: potency means the concentration at half of the fitted maximal effect
Procedure, shortened: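 Enzyme (25 nM, linked NS2B-NS3) was preincubated 15 min with compound in 10 mM Tris-HCl pH 8.0, 0.01% Tween 20. Rhodamine110 substrate (1.5 microM) was then added and fluorescence read at start and after 15 min.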

[2] = OV-KATE Cancer Cell Toxicity qHTS against the NCATS CANVASS Library (AID 1347345)
Procedure, shortened: (§1)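 Per well, 1000 cells; exposure 72 h with compound at 11 final concentrations; readout CellTiter-Glo luminescence.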

[3] = HPAF-II Cancer Cell Toxicity qHTS against the NCATS CANVASS Library (AID 1347346); further: series mostly up to about 38 µM; nearly all actives have a fitted effect of over 55% in size
Procedure, shortened: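 First, HPAF-II cells are plated (1000 cells/well) and held 4 h at 37 degrees C. Next, compounds are pin-transferred as an 11-point series. After 72 h, CellTiter-Glo is added and luminescence measured.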

[4] = UWB1.289 Cancer Cell Toxicity qHTS against the NCATS CANVASS Library (AID 1347347); further: nearly all actives have a fitted effect of over 60% in size; further: potency means the concentration at half of the fitted maximal effect
Procedure, shortened: as §1

[5] = Panc-1005 Cancer Cell Toxicity qHTS against the NCATS CANVASS Library (AID 1347349); further: series mostly up to about 38 µM; nearly all actives have a fitted effect of over 60% in size
Procedure, shortened: as §1

[6] = U-118MG Cancer Cell Toxicity qHTS against the NCATS CANVASS Library (AID 1347351)
Procedure, shortened: as §1

[7] = COV-362 Cancer Cell Toxicity qHTS against the NCATS CANVASS Library (AID 1347352); further: series mostly up to about 38 µM
Procedure, shortened: (§2)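 First, 1000 cells go into each well and rest for 4 hours. Next, an 11-point dilution range is pinned in. Plates then incubate 72 hours before CellTiter-Glo addition and luminescence reading.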

[8] = A2780 Cisplatin Sensitive Ovarian Cancer Cell Toxicity qHTS against the NCATS CANVASS Library (AID 1347353); further: nearly all actives have a fitted effect of over 60% in size
Procedure, shortened: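 Cells are plated at 750 per well and rest for 4 hours. Compounds are added across eleven concentrations, and incubated 72 hours before ATP is quantified by luminescence.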

[9] = UWB1.289-WTBRCA1 Cancer Cell Toxicity qHTS against the NCATS CANVASS Library (AID 1347354)
Procedure, shortened: as §2

[10] = HEK293 18hr Apoptosis Induction qHTS against the NCATS CANVASS Library (AID 1347357)
Procedure, shortened: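 HEK293 cells (500/well, DMEM + 10% FBS) treated with an 11-point series for 18 h at 37 degrees C. Caspase-3/7 activity read by Caspase-Glo luminescence after 15 min at room temperature.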

[11] = HEK293 12hr Apoptosis Induction qHTS against the NCATS CANVASS Library (AID 1347361)
Procedure, shortened: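 HEK293 cells (500/well) were exposed to an 11-point qHTS concentration series for 12 hours at 37 degrees C. Caspase-3/7 activity was then read by DEVD-substrate luciferase luminescence after 15 min at room temperature.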

[12] = qHTS for ATAD5 Agonist screened against the NCATS CANVASS Library (AID 1347367);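 further: luciferase reporter driven by ATAD5 which rises upon DNA damage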
Procedure, shortened: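 Luciferase reporter under ATAD5 control, stably integrated in HEK293T cells (2000/well). Compounds (11 points) incubated 16 h at 37C; viability read first by CellTiter-Fluor, then luminescence reporting ATAD5 activation. MMS positive control.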

[13] = MCF7 Cancer Cell Toxicity qHTS against the NCATS CANVASS Library (AID 1347369)
Procedure, shortened: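 MCF7 cells (500/well) were exposed 72 h at 37 °C to compounds in an 11-point series. Viability was read as ATP content by CellTiterGlo luminescence.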

[14] = qHTS for ATAD5 Antagonist screened against the NCATS CANVASS Library (AID 1347370);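 further: HEK293T cells carrying an ATAD5 luciferase reporter co-treated with 10 µM 5-fluorouridine; series mostly up to about 46 µM; nearly all actives have a fitted effect of over 65% in size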
Procedure, shortened: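 Compounds (11-point) co-dosed with 10 µM 5-FUrd for 16 h at 37 °C onto HEK293T-ATAD5 luciferase reporter cells. Viability measured by CellTiter-Fluor fluorescence, then ATAD5 reporter signal by luminescence.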

[15] = J3T Cancer Cell Toxicity qHTS against the NCATS CANVASS Library (AID 1347371);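 further: J3T is a canine glioma cancer cell line seeded at 500 cells per well; series mostly up to about 46 µM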
Procedure, shortened: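 Luminescence from CellTiterGlo, reporting cellular ATP, serves as the viability measure after 72 hr compound treatment of J3T canine glioma cells seeded at 500 cells/well.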

[16] = target: Nuclear receptor subfamily 1 group I member 3 (Homo sapiens) (UniProt Q14994); experiment: qHTS for Constitutive Androstane Receptor (CAR) Agonist screened against the NCATS CANVASS Library (AID 1347373);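 further: every well also contained 1.5 µM PK11195 alongside the test compound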
Procedure, shortened: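 Cells were plated and allowed to attach for 4hr, then dosed with compound in an 11-point series alongside 1.5uM PK11195. After 24hr at 37C, viability was measured fluorometrically and CAR-driven CYP2B6 reporter luminescence was recorded.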

[17] = qHTS for Inflammasome Signaling Inhibitors: IL-1-beta AlphaLISA screen against the NCATS CANVASS Library (AID 1347379);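 further: human THP-1 cells primed with LPS then triggered with ATP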
Procedure, shortened: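 Secreted IL-1B from human THP-1 cells quantified by AlphaLISA 16 hr after compound addition (final up to 57.5 uM). A 1 hr compound pretreatment preceded inflammasome activation with 250 ng/mL LPS plus 1.25 mM ATP (final).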

[18] = Inflammasome Signaling qHTS Counterscreen: IL-1-beta AlphaLISA counterscreen against the NCATS CANVASS Library (AID 1347381);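 further: cell-free check with purified IL-1β in medium and no THP-1 cells; series mostly up to about 57 µM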
Procedure, shortened: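 Purified IL-1-beta (4 pg/well) + compound, 11-pt conc. series; acceptor beads 6 ug/mL + biotin-Ab 0.6 nM final, 1 h RT; SA-donor 24 ug/ml final, 30 min dark RT; read ex 680/em 615.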

[19] = Cytotoxicity qHTS for assessment of Hepg2 cells membrane integrity screened against the NCATS CANVASS Library (AID 1347387)
Procedure, shortened: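 Cells were seeded at 2000 per well and left overnight to attach. Compounds were pin-transferred to give 0.59 nM - 46 uM in an 11-point series and incubated 5 hr at 37C. CytoTox-ONE reagent was added and, after 10 min at room temperature, fluorescence (ex 560, em 590 nm) was read.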

[20] = Vero-766 cells viability qHTS against the NCATS CANVASS Library: Counterscreen for Zika virus inhibition assay (AID 1347394); further: series mostly up to about 46 µM; nearly all actives have a fitted effect of over 60% in size
Procedure, shortened: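 Vero 766 cells (1000/well), without Zika virus, were exposed to compounds for 72 h at 37C. Viability was measured by CellTiter Glo luminescence. Media-only wells served as 100% inhibition.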

Sequence of Nuclear receptor subfamily 1 group I member 3 (Homo sapiens) (Q14994 whole entry, looked up): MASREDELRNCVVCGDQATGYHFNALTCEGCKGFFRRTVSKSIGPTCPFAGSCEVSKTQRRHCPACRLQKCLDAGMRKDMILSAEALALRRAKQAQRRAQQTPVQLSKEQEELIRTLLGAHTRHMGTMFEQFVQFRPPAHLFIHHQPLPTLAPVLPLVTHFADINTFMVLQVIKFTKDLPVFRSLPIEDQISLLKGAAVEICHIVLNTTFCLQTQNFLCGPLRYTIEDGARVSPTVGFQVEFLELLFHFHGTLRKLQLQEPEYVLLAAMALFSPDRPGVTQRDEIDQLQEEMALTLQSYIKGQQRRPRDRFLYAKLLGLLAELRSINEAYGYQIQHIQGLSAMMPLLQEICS

SMILES	Potency [1]	Potency [2]	Potency [3]	Potency [4]	Potency [5]	Potency [6]	Potency [7]	Potency [8]	Potency [9]	Potency [10]	Potency [11]	Potency [12]	Potency [13]	Potency [14]	Potency [15]	outcome [16]	Potency [17]	outcome [18]	outcome [19]	Potency [20]
CCCCCCCC(=O)N[C@@H](CC(C)C)C(=O)N[C@H](C=O)CCC(=O)O (Octanoyl-Leu-Glu-aldehyde)	39.2 µM (active)	inactive	inactive	inactive	inactive	inactive	inactive	inactive	inactive	inactive	inactive	inactive	inactive	inactive	inactive	inactive	inactive	inactive	inactive	inactive
Oc1ccc(/C=C2/c3cc(O)cc(O)c3C(c3ccc(O)cc3)[C@H]2c2cc(O)cc(O)c2)cc1 (stereo not given in full)	27.7 µM (active)	inactive	inactive	3.75 µM (active)	–	inactive	inactive	inactive	–	inactive	inactive	inactive	inactive	inactive	inactive	inactive	inactive	inactive	inactive	inactive
CCCCCCCCCC(=O)[C@@H]1C(=O)N[C@@H](CC(C)C)C(=O)N[C@H](C)C(=O)N2CCC[C@H]2C(=O)N[C@@H](C(C)C)C(=O)N[C@H]2CS[C@H]1CNC2=O (cyclo(L[dA]PV[X1]))	4.4 µM (active)	inactive	inactive	inactive	inactive	inactive	inactive	inactive	inactive	inactive	inactive	inactive	inactive	inactive	inactive	inactive	inactive	inactive	inactive	inactive
CC1C(=O)C23CCC1C[C@@]21O[C@H]2C(C)(C)C=CC(=O)[C@@]23COC1=O (stereo not given in full)	inactive	inactive	inactive	inactive	inactive	inactive	inactive	inactive	inactive	inactive	inactive	inactive	inactive	inactive	inactive	inactive	inactive	inactive	inactive	inactive
C=C1C[C@@]23C=CC(=O)[C@@](C)(CCC(=O)Nc4c(O)ccc(C(=O)O)c4O)C2C[C@@H]1CC3O (stereo not given in full)	49.3 µM (active)	inactive	inactive	inactive	–	inactive	inactive	inactive	inactive	inactive	inactive	inactive	inactive	inactive	inactive	inactive	inactive	inactive	inactive	inactive
CC1(C)C=Cc2c(ccc3c2OC[C@@H](c2ccc(O)cc2O)C3)O1	44 µM (active)	inactive	inactive	inactive	inactive	inactive	inactive	–	inactive	inactive	inactive	inactive	inactive	inactive	inactive	–	inactive	inactive	inactive	inactive

— PubChem BioAssay (NCATS)
